# Values joined by “and” are separate entries in the source; they are usually repeats but may differ in a detail not shown here. Identical values can stand only once. Active and inactive are the calls of the source.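 The calls were made as follows, unless noted: active = compounds whose cell count with miR-34 switched on is under 0.7 times the count with it off; inactive = the rest.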
# Key:
# [1] = P. berghei load reduction in hepatocytes – cell-based, HepG2, luciferase luminescence, HepG2 viability, primary screen (AID 624349; in the data active = parasite load remaining mostly below about 12%, no sharp cut-off; inactive = mostly above about 10%;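 also: 100% = mean of DMSO negative control wells on the same plate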); settings: P. berghei liver stage in HepG2, luciferase luminescence, concentration not given here; parasite load remaining: stronger effect = lower value; viability: measured here: HepG2 viability without parasites
# [2] = Wnt pathway potentiators raising nuclear beta-catenin – imaging, WNT3A-conditioned medium, mouse C2C12, NPC library, primary screen (AID 1117326; in the data active = nuclear beta-catenin stimulation mostly above about 4.2%, no sharp cut-off; inactive = mostly below about 10%); settings: stronger effect = higher value
# [3] = stimulators of insulin release from INS-1E, primary screen, cell-based, 5 mM glucose, NPC library (AID 1117329;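 active = compound raises insulin release from rat beta cells at 5 mM glucose, no numeric limit stated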); settings: rat INS-1E insulin secretion, at 10 µM, stronger effect = higher value
# [4] = growth inhibition of GSK3B-pretreated HCT116 cells – cell-based, CellTiter-Glo, 0.2 to 20 µM (AID 1117336;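 active = compounds lowering colon cancer cell viability after pretreatment blocking the GSK3B kinase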); settings: HCT116 viability after GSK3B inhibitor, at 20 µM, stronger effect = higher value
# [5] = inhibition of endothelial tube formation, primary screen, imaging, VEGF stimulated, CD31 staining, tube area, NPC library (AID 1117340;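 active = compound that reduces growth-factor-driven endothelial tube area in a mixed cell culture, no cutoff stated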); settings: VEGF-stimulated ADSC/ECFC co-culture, at 10 µM, stronger effect = higher value
# [6] = GLP1 release stimulators, primary, NCI-H716, NPC library (AID 1117341;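 active = compound raises GLP1 secretion from the human gut endocrine cells, with no numeric limit stated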); settings: NCI-H716 cells, at 10 µM, stronger effect = higher value
# [7] = HCT116 colon cancer cell growth inhibition, primary screen, CellTiter-Glo luminescence, NPC library (AID 1117342;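 active = compounds that lower survival of HCT116 colon cancer cells in the luminescence readout, no numeric limit stated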); settings: at 20 µM (top of the series)
# [8] = reduced SW480 viability measured with CellTiter-Glo, NPC library, primary (AID 1117343;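 active = compounds that lower viability of the colon cancer cells in the luminescence readout, with no numeric limit stated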); settings: CellTiter-Glo luminescence; at 20 µM (top of the series) unless noted
# [9] = NPC library primary testing for decreased DLD-1 cell viability via CellTiter-Glo (AID 1117346;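 active = compounds that lower survival of DLD-1 colon cancer cells in the luminescence readout, no cutoff given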); settings: DLD-1 viability, CellTiter-Glo luminescence; at 20 µM (top of the series)
# [10] = EMT-state selective cytotoxicity in co-culture – imaging, PC-3E GFP, TEM4-18 mCherry, primary screen (AID 1345086;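 active = compounds killing one labelled cell type while sparing the other, by normalised counts and ratio limits, not self-fluorescent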;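 as to all read-outs here: cells exposed to compound for 72 h before imaging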;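 as to red/green cell ratio (normalised): normalised mesenchymal count divided by normalised epithelial count so high means epithelial killing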); settings: PC-3E GFP / TEM4-18 mCherry co-culture, imaging cell counts, at 1 µM; for red/green cell ratio (normalised): actives lie on both sides, counts scaled to control wells, 1 = unselective
# [11] = viability loss with induced miR-34 in A549 – imaging, A549 dox-inducible miR-34, nuclei and caspase counts, primary screen (AID 1347080); settings: A549 miR-34 inducible, Hoechst nuclei count, 48 h
# [12] = MELAS cybrid and Rieske KO viability enhancers – cell-based, MELAS cybrids, Rieske KO mouse fibroblasts, CellTiter-Glo, primary screen (AID 1508586;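 active = mean z-score across replicates of 1.96 or higher in either the MELAS or the Rieske mutant cell line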;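 also: z relative to plate mean and SD of compound and empty wells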); settings: low glucose
# [13] = molecular target: NAD(+) hydrolase SARM1 (Homo sapiens) (UniProt Q6SZW1); assay: blocking NAD cleavage by SARM1 SAM-TIR – cell lysate, NAD-Glo luminescence (AID 1508614;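 active = compound whose remaining NAD level is above about 45 nM, limit read from the data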;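 also: higher remaining NAD means stronger inhibition of SARM1 NADase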); settings: SAM-TIR HEK293T lysate NADase, at 1 µM, stronger effect = higher value
# [14] = growth inhibition, single agent or in combination, cell-based, chromothripsis tumors, cisplatin or BGB combos (AID 1671449; in the data active = inhibition above about 80%;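 also: cells exposed for 96 hours; 0% = vehicle DMSO and 100% = killing by high DMSO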); settings: LFS_MB_P medulloblastoma cells
# [15] = growth inhibition, single agent and combos, cell-based, chromothripsis tumors, cisplatin or BGB combos (AID 1671450; in the data active = inhibition above about 80%;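 also: cells exposed to compound for four days; 0% = vehicle DMSO and 100% = cell killing by high DMSO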); settings: HDN33 neuroblastoma cells, stronger effect = higher value
# [16] = growth inhibition, single agents and combos, ICB984, cell-based, cisplatin or BGB combos, synergistic combos for chromothripsis tumors (AID 1671451; call rule not given here;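 also: cells exposed for 96 hours before readout; 0% = vehicle DMSO and 100% = killing by high DMSO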); settings: ICB984 medulloblastoma cells, drug combinations, stronger effect = higher value
# [17] = growth inhibition, single agents and combos, HTB85, cell-based, BGB or cisplatin IC20 combos, synergistic combos for chromothripsis tumors (AID 1671453; in the data active = inhibition above about 80%;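 also: cells exposed for 96 hours before readout; 0% = vehicle DMSO and 100% = high DMSO killing control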); settings: HTB85 osteosarcoma cells, drug combinations, stronger effect = higher value
# [18] = growth inhibition, MDA-MB-436, cell-based, BGB or cisplatin combos, synergistic combos for chromothripsis tumors (AID 1671458; call rule not given here;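 also: cells exposed for 96 hours; 0% = vehicle DMSO and 100% = killing by high DMSO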); settings: MDA-MB-436 breast carcinoma growth inhibition, drug combinations, stronger effect = higher value
# [19] = measured here: epithelial PC-3E GFP cell survival
# [20] = measured here: mesenchymal TEM4-18 mCherry cell survival
# [21] = stronger effect = lower value, cell number ratio, induced over uninduced
# [22] = measured here: relative caspase fold change +Dox/-Dox
# [23] = measured here: total cells with miR-34 induction, stronger effect = lower value
# [24] = measured here: total cells without miR-34 induction
# [25] = MELAS cybrid survival, CellTiter-Glo 48 h, stronger effect = higher value
# [26] = Rieske KO mouse fibroblast survival, CellTiter-Glo 72 h
# NAD(+) hydrolase SARM1 (Homo sapiens), sequence (Q6SZW1 whole entry, looked up): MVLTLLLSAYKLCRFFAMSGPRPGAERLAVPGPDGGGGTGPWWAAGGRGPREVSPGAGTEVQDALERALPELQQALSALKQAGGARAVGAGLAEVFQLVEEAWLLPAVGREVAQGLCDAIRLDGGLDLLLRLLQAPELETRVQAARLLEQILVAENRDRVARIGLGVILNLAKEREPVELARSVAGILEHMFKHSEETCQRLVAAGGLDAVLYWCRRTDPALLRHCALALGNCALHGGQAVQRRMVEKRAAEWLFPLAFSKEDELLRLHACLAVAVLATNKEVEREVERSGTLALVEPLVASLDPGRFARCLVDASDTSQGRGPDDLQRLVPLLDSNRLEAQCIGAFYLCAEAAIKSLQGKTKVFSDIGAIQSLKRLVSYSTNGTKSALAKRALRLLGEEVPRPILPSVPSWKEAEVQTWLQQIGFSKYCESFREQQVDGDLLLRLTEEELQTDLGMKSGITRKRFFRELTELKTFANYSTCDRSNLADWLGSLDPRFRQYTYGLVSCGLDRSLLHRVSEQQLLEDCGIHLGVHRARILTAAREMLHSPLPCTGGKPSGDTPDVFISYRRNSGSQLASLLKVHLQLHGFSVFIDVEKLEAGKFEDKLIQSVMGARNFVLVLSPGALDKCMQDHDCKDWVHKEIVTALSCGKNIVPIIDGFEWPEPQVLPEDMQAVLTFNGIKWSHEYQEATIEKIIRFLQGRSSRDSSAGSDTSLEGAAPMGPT
structure (smiles),measurement,setting,value
COc1cc(C(=O)N2CCOCC2)cc(OC)c1OC,parasite load remaining,[1],75.3% (inactive)
same,viability,[1],105%
same,nuclear beta-catenin stimulation,[2]; at 10 µM,0.3% (inactive)
same,nuclear beta-catenin stimulation,"[2]; stimulation, at 2 µM",-0.7%
same,insulin secretion stimulation,[3],-1.8% (inactive)
same,viability decrease,[4],14.1% (inactive)
same,tube area decrease,[5],-2.8% (inactive)
same,GLP1 secretion stimulation,[6],6.1% (inactive)
same,inhibition of viability,[7],-2.4% (inactive)
same,viability decrease (inhibition),[8],30.7% (inactive)
same,viability decrease (inhibition),[9],20.1% (inactive)
same,red/green cell ratio (normalised),[10],1.06 (inactive)
same,normalised cell number,[10]; [19],1.01
same,normalised cell number,[10]; [20],1.07
same,fold change,[11]; [21],0.951 (inactive)
same,fold change,[11]; [22],1.55
same,cell count,[11]; [23],11700
same,cell count,[11]; [24],12300
same,z-score,[12]; [25],0.673 (inactive)
same,z-score,[12]; [26],0.477
same,remaining NAD,[13],10 nM (inactive)
Nc1ccc2cc3ccc(N)cc3nc2c1,nuclear beta-catenin stimulation,[2]; at 10 µM,164% (active)
same,nuclear beta-catenin stimulation,"[2]; stimulation, at 2 µM",9.1%
same,insulin secretion stimulation,[3],24% (active)
same,viability decrease,[4],42% (active)
same,tube area decrease,[5],-95.9% (inactive)
same,GLP1 secretion stimulation,[6],11.8% (inactive)
same,inhibition of viability,[7],104% (active)
same,viability decrease (inhibition),[8],106% (active)
same,viability decrease (inhibition),[9],45.9% (active)
same,red/green cell ratio (normalised),[10],0.58 (inactive)
same,normalised cell number,[10]; [19],0.74
same,normalised cell number,[10]; [20],0.43
same,fold change,[11]; [21],0.846 (inactive) and 0.958 (inactive)
same,fold change,[11]; [22],0.821 and 1.18
same,cell count,[11]; [23],1150 and 2160
same,cell count,[11]; [24],1360 and 2260
same,z-score,[12]; [25],2.13 (active)
same,z-score,[12]; [26],-2.97
same,remaining NAD,[13],10 nM (inactive)
same,inhibition,"[14]; at 0.5 µM, stronger effect = higher value",-32.2% (inactive)
same,inhibition,"[14]; measured here: combination with BGB IC20, at 0.005 µM",13.5%
same,inhibition,"[14]; measured here: combination with BGB IC40, at 0.005 µM",-11.3%
same,inhibition,"[14]; measured here: combination with BGB IC40, at 0.05 µM",22.5%
same,inhibition,"[14]; measured here: combination with cisplatin, at 0.5 µM, stronger effect = higher value",-47.3%
same,inhibition,"[14]; measured here: combination with cisplatin, at 5 µM, stronger effect = higher value",91.6%
same,inhibition,"[15]; BGB combo, at 5 µM",96.4%
same,inhibition,[15]; at 0.5 µM,-6.06% (inactive)
same,inhibition,"[15]; cisplatin combo, at 5 µM",99.6%
same,inhibition,"[15]; measured here: with BGB IC20 combination, at 0.5 µM",5.24%
same,inhibition,"[15]; measured here: with cisplatin IC20 combination, at 0.5 µM",-17.9%
same,inhibition,"[15]; single agent, at 5 µM",97.6%
same,inhibition,"[16]; BGB IC20 combo, at 0.005 µM",-22.1%
same,inhibition,"[16]; BGB IC40 combo, at 0.005 µM",-20.5%
same,inhibition,"[16]; BGB IC40 combo, at 0.05 µM",98.8%
same,inhibition,[16]; at 0.5 µM,-20.2% (inactive)
same,inhibition,"[16]; cisplatin combo, at 0.05 µM",98.8%
same,inhibition,"[16]; cisplatin combo, at 0.5 µM",-22.1%
same,inhibition,"[16]; cisplatin combo, at 5 µM",-11.1%
same,inhibition,"[16]; measured here: 5 uM single agent, at 5 µM",-9.35%
same,inhibition,[17]; at 0.5 µM,-33.1% (inactive)
same,inhibition,"[17]; measured here: with BGB IC20, at 0.5 µM",-40.6%
same,inhibition,"[17]; measured here: with BGB IC20, at 5 µM",79.3%
same,inhibition,"[17]; measured here: with cisplatin IC20, at 0.5 µM",-43.3%
same,inhibition,"[17]; measured here: with cisplatin IC20, at 5 µM",99.3%
same,inhibition,"[17]; single agent, at 5 µM",84.4%
same,inhibition,[18]; at 0.5 µM,7.24% (inactive)
same,inhibition,"[18]; measured here: BGB combination, at 0.5 µM",-0.519%
same,inhibition,"[18]; measured here: BGB combination, at 5 µM",92.2%
same,inhibition,"[18]; measured here: cisplatin combination, at 0.5 µM",-19.4%
same,inhibition,"[18]; measured here: cisplatin combination, at 5 µM",97.5%
CC[N+](CC)(CC(=O)Nc1c(C)cccc1C)Cc1ccccc1,parasite load remaining,[1],117% (inactive) and 51.1% (inactive)
same,viability,[1],146% and 98%
same,nuclear beta-catenin stimulation,[2]; at 10 µM,-0.3% (inactive)
same,nuclear beta-catenin stimulation,"[2]; stimulation, at 2 µM",6.8%
same,insulin secretion stimulation,[3],-0.4% (inactive)
same,viability decrease,[4],-6.6% (inactive)
same,tube area decrease,[5],-5.6% (inactive)
same,GLP1 secretion stimulation,[6],1.3% (inactive)
same,inhibition of viability,[7],-21.2% (inactive)
same,viability decrease (inhibition),[8],14.9% (inactive)
same,viability decrease (inhibition),[9],-2.15% (inactive)
same,red/green cell ratio (normalised),[10],1.59 (inactive)
same,normalised cell number,[10]; [19],1.01
same,normalised cell number,[10]; [20],1.61
same,fold change,[11]; [21],0.914 (inactive) and 0.932 (inactive)
same,fold change,[11]; [22],0.77 and 5.58
same,cell count,[11]; [23],8020 and 13200
same,cell count,[11]; [24],8770 and 14200
same,z-score,[12]; [25],-0.589 (inactive)
same,z-score,[12]; [26],-0.906
same,remaining NAD,[13],10 nM (inactive)

# Reference: PubChem BioAssay
